# Laboratory results taken from PubChem BioAssay AID493122 (National Center for Advancing Translational Sciences (NCATS), 2011).
# Active and inactive are the calls of the source. How the calls were made is not given here.
# Experiment: Concentration response cycloheximide confirmation counterscreen for small molecule inhibitors of Shiga toxin
# Conditions: protein synthesis reporter, cells; series mostly up to 76.6 µM
row,Compound,outcome
1,CN(C)S(=O)(=O)c1ccc(C(=O)OCC(=O)c2ccc3c(c2)NC(=O)CO3)cc1,inactive
2,CC(C)CNC(=O)c1noc2c1CCCC2,inactive
3,COc1ccccc1CNC(=O)c1csc2c1CCCC2,inactive
4,CCn1c2ccccc2c2cc(NC(=O)c3cccc([N+](=O)[O-])c3)ccc21,inactive
5,Cc1cc(C(=O)COC(=O)CNS(=O)(=O)c2ccc3ccccc3c2)c(C)n1-c1ccccc1,inactive
6,COc1ccc(C(C)(C)C)cc1NC(=O)c1ccc2c(c1)SC1=NS(=O)(=O)CCN12,inactive
7,CCOC(=O)C1(CCCc2ccccc2)CCN(C(=O)CCn2cncn2)CC1,inactive
8,O=C(Nc1ccccc1)c1ccc[nH]1,inactive
9,Cc1cccc(NC(=O)CCN2C(=O)c3ccccc3S2(=O)=O)c1C,inactive
10,CN(C(=O)c1ccc2c(=O)n3c(nc2c1)CCCCC3)c1ccccc1,inactive
11,CN(C)S(=O)(=O)c1ccc(C(=O)Nc2ccc(CN3CCCC3)cc2)cc1,inactive
12,CC(=O)c1ccc(N2CCN(S(=O)(=O)c3ccc4c(c3)CC(C)N4C(C)=O)CC2)cc1 (stereo unspecified),inactive
13,C=CCNC(=O)c1ccc(C)c(Br)c1,inactive
14,O=C(CC(c1ccccc1)c1cc(Cl)ccc1O)N1CCCC1 (stereo unspecified),inactive
15,O=C(NC1CCCC1)c1cc(Cl)ccc1[N+](=O)[O-],inactive
16,CC1CCC/C=C/C2CC(O)CC2C(O)/C=C/C(=O)O1 (stereo unspecified),inactive
